Screens (PubChem BioAssay)
GALK inh = qHTS Assay for Inhibitors of Human Galactokinase (GALK); Potency, µM (titrated, usually from 57.5 µM), without a hit: at the top dose activity change, negative = inhibition, most hits filed as inhibitors; Purified GALK, Kinase-Glo residual ATP luminescence; P51570; 270,000 compounds, 0.007% hits; also: potency is read from the fitted curve at half-maximal effect; % is scaled to controls: 0 for no effect and ±100 for the full control effect
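Human GALK (5 nM) with 35 uM ATP and 100 uM galactose in 20 mM HEPES pH 8.0, 5 mM MgCl2, 60 mM NaCl, 1 mM DTT, 0.01% BSA. After 1 h at room temperature, leftover ATP was read by Kinase-Glo Plus luminescence.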
FBPA coupling cs = qHTS Assay for Inhibitors of Fructose-1,6-bisphosphate Aldolase from Giardia Lamblia: Coupling assay counterscreen. 290,000 compounds, 0.67% hits. coupling enzyme system counterscreen, AmpLite Red fluorescence. activity change, negative = inhibition, % at 58.2 µM, hits read low. AID 2472, 2010; in the data active = activity change below about -30%; also: % is scaled to controls: 0 for no effect and ±100 for the full control effect
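Coupling enzymes only (glyceraldehyde-3-phosphate) + compound, at 57.5 uM final, 10 min RT; add substrate/coupling/AmpLite Red mix, 20 min RT; fluorescence ex 525/em 598 nm. Actives flag coupling-system interference.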
USP1 inh = Inhibitors of USP1/UAF1: Primary Screen; recombinant USP1/UAF1, Ub-Rhodamine cleavage fluorescence; 390,000 compounds, 0.23% hits; Potency, µM (top dose mostly 57.1 µM), inactives show at the top dose activity change, negative = inhibition, usual class: inhibitors; also: potency is read from the fitted curve at half-maximal effect; % is scaled to controls: 0 for no effect and ±100 for the full control effect; nearly all actives have a fitted effect of over 60% in size
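1 nM enzyme complex + cpd, 15 min RT; start with Ub-Rho 150nM final; kinetic fluorescence ex 480/em 540, 6 reads q60 s. Buffer 50mM HEPES pH 7.8, 0.5mM EDTA, 0.1 mg/ml BSA, 1mM TCEP, 0.01% Tween-20.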
USP2a block = qHTS Assay for Inhibitors of Ubiquitin-specific Protease USP2a Using CHOP2 as the Reporter; Potency, µM (series often up to 38.3 µM), inactives show at the top dose activity change, negative = inhibition, actives largely listed as inhibitors; AID 463254, 2010; 330,000 compounds, 0.01% hits; Ubiquitin carboxyl-terminal hydrolase 2 (Homo sapiens), O75604; USP2 core, Ub-CHOP2 coupled fluorogenic reporter, 485/531;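 also: potency is read from the fitted curve at half-maximal effect; plate controls were DMSO wells for no effect and full inhibition by NEM control for full effect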
Target sequence (O75604 whole entry, looked up): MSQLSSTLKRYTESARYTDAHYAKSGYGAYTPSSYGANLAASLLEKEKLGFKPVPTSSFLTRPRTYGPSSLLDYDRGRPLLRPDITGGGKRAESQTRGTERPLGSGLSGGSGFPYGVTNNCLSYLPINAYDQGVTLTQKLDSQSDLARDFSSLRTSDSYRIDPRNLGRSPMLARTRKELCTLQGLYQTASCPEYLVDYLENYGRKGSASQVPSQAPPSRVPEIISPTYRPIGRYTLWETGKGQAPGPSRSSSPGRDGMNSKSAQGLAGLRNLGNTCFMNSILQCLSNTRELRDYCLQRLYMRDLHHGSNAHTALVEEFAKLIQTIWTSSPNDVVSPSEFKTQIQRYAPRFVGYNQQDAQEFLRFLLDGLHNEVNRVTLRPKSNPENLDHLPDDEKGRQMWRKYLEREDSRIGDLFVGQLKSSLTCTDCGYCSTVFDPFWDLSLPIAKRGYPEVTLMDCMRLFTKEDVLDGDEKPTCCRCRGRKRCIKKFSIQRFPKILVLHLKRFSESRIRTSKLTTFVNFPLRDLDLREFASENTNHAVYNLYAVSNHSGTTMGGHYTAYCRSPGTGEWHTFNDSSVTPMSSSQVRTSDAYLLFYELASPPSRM
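USP2 core (10nM final) preincubated 30min RT with compound in 20mM Tris-HCl pH 8.0, 2mM CaCl2, 2mM beta-mercaptoethanol, 0.05% CHAPS; 25nM Ub-CHOP2 plus 25nM reporter substrate added, fluorescence (Ex485/Em531) read after 60min.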
VDR inhibitor = Inhibitors of the vitamin D receptor (VDR): qHTS; Potency, µM, inactives show max response, negative = inhibition, usual class: inhibitors; Vitamin D3 receptor (Homo sapiens), P11473; 400,000 compounds, 0.93% hits; AID 504847, 2011; VDR-SRC2-3 peptide fluorescence polarization, 2 h; also: potency is read from the fitted curve at half-maximal effect; % is scaled to controls: 0 for no effect and ±100 for the full control effect
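Two reagent solutions held at 4 deg C in the dark were dispensed, compounds pinned at 23 nl, and the mixture incubated 2 h at room temperature. Read-out: fluorescence polarization of VDR–SRC2-3 peptide binding.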
PLK1 PBD inh = qHTS for Inhibitors of PLK1-PDB (polo-like kinase 1 - polo-box domain): Primary Screen; Serine/threonine-protein kinase PLK1 (Homo sapiens), P53350; Plk1 PBD binding of FITC phosphopeptide, fluorescence polarization; Potency, µM, inactives show max response, negative = inhibition, usual class: inhibitors; 360,000 compounds, 2.8% hits; also: potency is read from the fitted curve at half-maximal effect; series mostly up to about 57 µM; % is scaled to controls: 0 for no effect and ±100 for the full control effect; nearly all actives have a fitted effect of over 65% in size
VDR inh confirm = qHTS for Inhibitors of the vitamin D receptor (VDR): Hit Validation in Primary Screen; 840 compounds, 89% hits; VDR-coactivator inhibition assay, qHTS confirmation; shares compounds with VDR inhibitor; Potency, µM, usual class: inhibitors; also: potency is read from the fitted curve at half-maximal effect
VDR FP fluor = qHTS for Inhibitors of the vitamin D receptor (VDR): Hit Validation using a Fluorescein Assay; VDR-coactivator binding, fluorescein fluorescence polarization; 840 compounds, 48% hits; shares compounds with VDR inhibitor; Potency, µM (highest dose often 57.1 µM), for the others: top-dose activity change, negative = inhibition, hits mostly inhibitors; also: potency is read from the fitted curve at half-maximal effect
VDR bla = qHTS for Inhibitors of the vitamin D receptor (VDR): Hit Validation using a Beta-Lactamase Assay | 840 compounds, 23% hits | shares compounds with VDR inhibitor | VDR beta-lactamase reporter cells, FRET ratio; cells co-treated with VDR agonist LG190178 | Potency, µM (titrated, usually from 46.1 µM), for inactives: at the top dose activity change, negative = inhibition, hits mostly inhibitors; also: potency is read from the fitted curve at half-maximal effect; % is scaled to controls: 0 for no effect and ±100 for the full control effect
VDR cytotox = qHTS for Inhibitors of the vitamin D receptor (VDR): Hit Validation using a Cytotoxicity Assay. shares compounds with VDR inhibitor. cytotoxicity counter-screen, cell viability, qHTS. Potency, µM (top dose mostly 48.3 µM), for the others: at the highest dose activity change, negative = cytotoxicity, usual class: cytotoxic. 840 compounds, 18% hits. AID 602204, 2012;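 also: potency is read from the fitted curve at half-maximal effect; plate controls were DMSO for no effect and high-concentration cycloheximide for full effect; nearly all actives have a fitted effect of over 75% in size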
* hit, by the source's call. Shown are actives, neighbours in structure and some others; about 3.2% of the full set was active somewhere. Unless noted, calls follow the shape of the dose curve; as a rule, active = well fitted curve in the direction sought with a large enough effect; inconclusive = small, poorly fitted or top-dose-only effect, or another doubt; inactive = no such curve, though single readings can be large; an effect the other way counts as inactive or inconclusive.

How did CCC(C)NC(=O)c1ccc2c(c1)N(Cc1ccccc1)C(=O)c1ccccc1S2 (stereo unspecified) do in these assays?
USP1 inh: inconclusive; VDR inhibitor: -12%

How did COCCN(C(=O)CNC(=O)c1ccco1)C(C(=O)NC1CCCC1)c1ccc(OC)cc1 (stereo unspecified) do in these assays?
GALK inh: -2%; FBPA coupling cs: 0; USP1 inh: -10%; USP2a block: -1%; VDR inhibitor: -13%; PLK1 PBD inh: 5%

What do the screens show for `O=S(=O)(/N=C(\Sc1ccc(Cl)cc1)c1ccccc1)c1ccccc1`?
GALK inh: 3%; FBPA coupling cs: 3; USP1 inh: -21%; USP2a block: 0%; VDR inhibitor: inconclusive; PLK1 PBD inh: 2.7µM*; VDR inh confirm: 7.1*; VDR FP fluor: 22µM*; VDR bla: 2%; VDR cytotox: -2%

How did O=C1/C(=C/c2ccccn2)COc2ccccc21 do in these assays?
GALK inh: 0%; FBPA coupling cs: -4; USP1 inh: -5%; USP2a block: 1%; VDR inhibitor: inconclusive; PLK1 PBD inh: -15%; VDR inh confirm: 13*; VDR FP fluor: 22µM*; VDR bla: inconclusive; VDR cytotox: -19%

Results for O=C1CCCC2=C1C1(O)C(=O)c3ccccc3C1(O)O2 (stereo unspecified) ?
GALK inh: 2%; FBPA coupling cs: -6; USP1 inh: -22%; USP2a block: 0%; VDR inhibitor: inconclusive; PLK1 PBD inh: -11%; VDR inh confirm: 2.5*; VDR FP fluor: 2.2µM*; VDR bla: 9%; VDR cytotox: 12%

Results for CCN(CC)C(=O)CSc1nc2c(sc(=S)n2-c2ccccc2)c(=O)n1-c1ccccc1OC ?
GALK inh: 1%; FBPA coupling cs: 1; USP1 inh: -22%; USP2a block: -6%; VDR inhibitor: 7%; PLK1 PBD inh: 1%

What do the screens show for `COc1ccc(NC(=O)C2CCCN(S(=O)(=O)c3cccnc3)C2)cc1OC` (stereo unspecified)?
GALK inh: 5%; FBPA coupling cs: 3; USP1 inh: -13%; USP2a block: 1%; VDR inhibitor: 1%; PLK1 PBD inh: 0%

How did C=CCn1c(N)c(C(=O)Nc2ccc(C)cc2)sc1=S do in these assays?
GALK inh: 3%; FBPA coupling cs: -2; USP1 inh: -8%; USP2a block: 1%; VDR inhibitor: -3%; PLK1 PBD inh: -13%

Results for Cc1cccc(NC(=O)CN(C)C(=O)C2CCCC2)c1C ?
USP1 inh: -9%; USP2a block: -8%; VDR inhibitor: 3%; PLK1 PBD inh: 10%

How did CCC(=O)N1CCc2cc(S(=O)(=O)NCCCOC)ccc21 do in these assays?
GALK inh: 1%; FBPA coupling cs: 0; USP1 inh: -7%; USP2a block: 2%; VDR inhibitor: 0%; PLK1 PBD inh: -2%

How did O=C1c2ccccc2CCC1CNCCc1ccc(O)cc1 (stereo unspecified) do in these assays?
VDR inhibitor: 2.8µM*; VDR inh confirm: 14*; VDR FP fluor: 28µM*; VDR bla: inconclusive; VDR cytotox: inconclusive

Results for CCOc1cc(/C=C\c2[nH]c(=O)[nH]c(=O)c2[N+](=O)[O-])ccc1OC(C)CC (stereo unspecified) ?
GALK inh: -9%; FBPA coupling cs: 13; USP1 inh: -14%; USP2a block: 2%; VDR inhibitor: 11µM*; PLK1 PBD inh: -20%; VDR inh confirm: 8.4*; VDR FP fluor: 175%; VDR bla: inconclusive; VDR cytotox: 19%

What do the screens show for `CSc1n[nH]c2nc3c(c(=O)n12)C1(CCCC1)Cc1ccccc1-3`?
GALK inh: 1%; FBPA coupling cs: -3; USP1 inh: -2%; USP2a block: 0%; VDR inhibitor: -3%; PLK1 PBD inh: inconclusive

How did C=CCNc1nc(-c2cc3ccccc3o2)cs1 do in these assays?
GALK inh: -3%; FBPA coupling cs: -2; USP1 inh: -16%; USP2a block: 1%; VDR inhibitor: -5%; PLK1 PBD inh: -19%

What do the screens show for `C[C@H](NC(=O)c1nc[nH]c1C(=O)N[C@@H](Cc1ccccc1)C(=O)OCc1ccccc1)C(=O)OCc1ccccc1`?
FBPA coupling cs: -7; USP1 inh: -23%; USP2a block: -7%; VDR inhibitor: -9%; PLK1 PBD inh: 9%

How did c1ccc(-c2nnc3sc(-c4csc5c4CCCC5)nn23)cc1 do in these assays?
GALK inh: 1%; FBPA coupling cs: -1; USP1 inh: inconclusive; USP2a block: 1%; VDR inhibitor: inconclusive; PLK1 PBD inh: 11µM*; VDR inh confirm: 14*; VDR FP fluor: 10µM*; VDR bla: inconclusive; VDR cytotox: inconclusive

How did O=C(Cc1ccccc1Cl)NC1(O)C(=O)c2ccccc2C1=O do in these assays?
FBPA coupling cs: -6; USP1 inh: inconclusive; USP2a block: -1%; VDR inhibitor: 50µM*; PLK1 PBD inh: -23%; VDR inh confirm: 11*; VDR FP fluor: -17%; VDR bla: 8%; VDR cytotox: 4%
